Lamin A splicing: modulators of lamin A splicing | HeLa LMNA splicing GFP/RFP minigene ratio, 48 h | Potency, µM (highest dose often 46.1 µM), most hits filed as inhibitors | actives 0.01% (n = 200,000); active = well fitted inhibition curve with a large enough effect in the signal ratio, with a control signal flat, not every such curve was filed as active; inconclusive = small, poorly fitted or top-dose-only effect, or effect the other way, or a change in a side signal; the % refers to the signal ratio
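S3 HeLa cells stably expressing lamin A-EGFP splicing minigene plus DsRed2, 600 cells/well, 48 h compound exposure at 37C. Laser-scanning cytometry; analysed as GFP (500-530 nm)/RFP (575-640 nm) total intensity ratio; 0.5% DMSO vehicle.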
HPGD inh: blocks human HPGD enzyme activity; purified HPGD, NADH fluorescence kinetic, PGE2 substrate; actives 4.3% (n = 150,000); Potency, µM, hits mostly inhibitors; P15428
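20 nM HPGD preincubated 15 min at room temperature with compound in 50 mM Tris-HCl pH 8, 0.01% Tween 20. Started with 1 mM NAD+ and 30 uM prostaglandin E2; NADH fluorescence (360/450 nm) read 5 times over 30-s intervals, last minus first.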
KinaseGlo FLuc: blocks Kinase-Glo luciferase, a counter-screen artifact; Q27757; Kinase-Glo luciferase, ATP luminescence, 8 min; Potency, µM (top dose mostly 38.3 µM), hits mostly inhibitors; actives 0.28% (n = 200,000); AID 1379; active = well fitted inhibition curve with a large enough effect; inconclusive = small, poorly fitted or top-dose-only effect; note: nearly all actives have a fitted effect of over 60% in size
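Substrate mix (final 50 mM imidazole pH 7.2, 50 mM KCl, 7 mM MgCl2, 10 uM ATP, 0.01% Tween 20, 0.05% BSA) plus pin-tool compound, then Kinase-Glo detection mix; 8 min ambient, luminescence read.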
IMPase inh: IMPase inhibition in cells; inhibition (IP1 accumulation), % at 46.1 µM; AID 901; 120,000 tested, under 10 active; CHO-M1 cells, IP1 accumulation, HTRF TR-FRET ratio; active = well fitted curve in the direction sought with a large enough effect in the signal ratio, not every such curve was filed as active; inconclusive = small, poorly fitted or top-dose-only effect, or a change in a side signal; inactive = no such curve, though single readings can be large or run the other way; the % refers to the signal ratio;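 note: cells stimulated with carbachol in lithium chloride buffer; higher means more IMPase inhibition seen as more IP1 and lower FRET ratio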
Target sequence (P97697 whole entry, looked up): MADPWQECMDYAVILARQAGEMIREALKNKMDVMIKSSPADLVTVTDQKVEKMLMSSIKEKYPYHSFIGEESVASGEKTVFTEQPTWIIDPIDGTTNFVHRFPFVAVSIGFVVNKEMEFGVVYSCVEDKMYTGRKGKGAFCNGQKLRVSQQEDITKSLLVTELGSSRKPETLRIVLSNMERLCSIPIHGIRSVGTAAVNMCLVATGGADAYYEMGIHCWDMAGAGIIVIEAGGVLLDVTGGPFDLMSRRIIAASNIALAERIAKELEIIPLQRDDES
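CHO-M1 cells (CHO stably expressing M1 receptor), compound up to 46 uM final, stimulated with carbachol (50 uM as added) in buffer with 50mM LiCl, pH 7.4, 30 min at 37C. Cytosolic IP1 read by TR-FRET; AC50 from Hill fits.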
PNC inhibitor: inhibitors of perinucleolar compartment assembly. PC3M PTB-GFP, PNC prevalence imaging, 16 h; stronger effect = lower value. activity change (PNC), negative = inhibition, % at 10 µM. actives 3.1% (n = 140,000). AID 2417;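 active = readout at or below -70, meaning at least 70% loss of cells showing the perinucleolar compartment, a nuclear body marking cancer cells; inconclusive = readout between -30 and a set limit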
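PC3M cells stably expressing PTB-GFP, 750–1000 cells/well, treated 16 h at 37 °C with compound (23 nl of library stock), in duplicate. After paraformaldehyde fixation and Hoechst stain, imaged at 20x; PNC prevalence scored by image analysis.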
ALDH1A1 block: ALDH1A1 (human) enzyme inhibition. P00352. Purified ALDH1A1, NADH fluorescence, propionaldehyde substrate. Potency, µM (highest dose often 75.3 µM), actives largely listed as inhibitors. actives 7.3% (n = 220,000)
Target sequence (P00352 whole entry, looked up): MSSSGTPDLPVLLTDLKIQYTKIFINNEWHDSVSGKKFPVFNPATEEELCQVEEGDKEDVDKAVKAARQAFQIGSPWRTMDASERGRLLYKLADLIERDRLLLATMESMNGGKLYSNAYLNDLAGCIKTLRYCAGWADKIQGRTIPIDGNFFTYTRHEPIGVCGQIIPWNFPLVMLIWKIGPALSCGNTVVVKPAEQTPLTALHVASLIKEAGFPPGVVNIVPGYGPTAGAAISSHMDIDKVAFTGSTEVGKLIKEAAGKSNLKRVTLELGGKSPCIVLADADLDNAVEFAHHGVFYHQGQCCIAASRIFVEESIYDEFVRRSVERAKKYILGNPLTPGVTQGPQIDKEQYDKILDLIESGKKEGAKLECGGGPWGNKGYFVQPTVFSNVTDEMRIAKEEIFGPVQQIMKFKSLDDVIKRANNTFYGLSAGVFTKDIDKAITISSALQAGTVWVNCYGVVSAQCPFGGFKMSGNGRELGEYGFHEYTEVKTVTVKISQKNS
A number is an active result; . = inactive; ? = inconclusive; / = no result shown; [ ] = another dose, or the depositor's remark. A selection: hits, their analogues and other compounds. The true share with any hit is near 10%. Unless noted, calls come from the whole dose curve; as a rule, active = well fitted inhibition curve with a large enough effect (not every such curve was filed as active); inconclusive = small, poorly fitted or top-dose-only effect, or another doubt; inactive = no such curve, though single readings can be large or run the other way.

SMILES	Lamin A splicing	HPGD inh	KinaseGlo FLuc	IMPase inh	PNC inhibitor	ALDH1A1 block
COc1ccc(CCNC(=O)C(=O)NCCOc2ccccc2)cc1OC	.	.	.	/	?	3.98µM
CCCn1c(-c2ccc(F)cc2)nc2c(NC(C)CN(C)C)nc(C)nc21 (stereo not given)	/	.	.	/	/	?
CCc1[nH]nc2c1C1(CCN(C(=O)c3ccccc3)CC1)C(C#N)=C(N)O2	.	.	.	.	.	?
O=C(Nc1ccc(N2CCCCC2)cc1)c1ccccn1	/	/	7.9µM	/	/	.
Cc1cccc2nc(CSc3nc4ccccc4o3)cn12	.	.	.	/	.	?
Cc1ccc(C2=NN(C(=O)C3CCCO3)C(c3ccco3)C2)cc1 (stereo not given)	.	/	.	/	/	.
CN(C)c1ccc(C(=O)N2CC(=O)N(CCc3ccccc3)C(=O)C2)cc1	.	?	.	.	.	6.3µM
CCCCc1ccc(C2C(C#N)=C(N)SC(N)=C2C#N)s1	.	14.1µM	.	?	.	?
O=C(c1ccc2snnc2c1)N1CCCCC1	.	15.8µM	.	.	-100.0	.
COc1cccc(S(=O)(=O)Nc2cccc(C(=O)N3CCOCC3)c2)c1	.	.	.	.	.	14µM
CN(Cc1ccccc1)c1ncnc(N)c1[N+](=O)[O-]	?	/	.	/	/	.
CCOc1cc(/C=C2\C(=O)N(CCC#N)N=C2C)ccc1OCC(N)=O	.	/	.	/	/	.
Cc1ccc(S(=O)(=O)Nc2cc(C(C)C)c(O)cc2C)cc1	?	.	.	.	.	2µM
C=C[C@@H](C)[C@](C)(O)c1ccccc1	/	.	.	/	/	.
COc1cccc(CNC(=O)Cc2ccc(NC(=O)N3CCCCc4ccccc43)cc2)c1OC	.	/	/	/	/	/
C[C@H]1[C@H](C)CC[C@]2(C(=O)O)CC[C@]3(C)C(=CCC4[C@@]5(C)CC[C@H](O)C(C)(C)[C@@H]5CC[C@]43C)[C@H]12 (stereo not given in full)	/	.	.	.	/	.
COc1cccc(S(=O)(=O)NCc2ccc(C(=O)NCC3CCCO3)cc2)c1 (stereo not given)	.	16µM	.	.	.	14µM
CCc1n[nH]c(=S)n1/N=C/c1ccc(NC(C)=O)cc1	?	/	.	/	/	.
CN(Cc1cc(Br)cc(Br)c1O)Cc1c(O)ccc2ccccc12	/	.	.[7.66 µM]	/	/	.[13.5 µM]
Cc1cccn2c(=O)c(C=O)c(N3CCN(c4ccccc4)CC3)nc12	/	/	.	/	/	?
O=C(Cc1ccc(F)cc1)N/N=C/c1ccccn1	.	.	.	/	-113	.
COc1ccccc1CN1CCCC2(CCN(C(=O)c3c(C)noc3C)CC2)C1	/	.	.	/	/	.
O=S(=O)(Nc1ccc(S(=O)(=O)N2CCCCCC2)cc1)c1cccs1	.	.	.	.	.	?
CC1=C(C(=O)OCC(C)C)C(c2cccc(F)c2)N2C(=O)C(C)SC2=N1 (stereo not given)	.	?	.	.	?	0.45µM
O=C(CSc1nnc(Nc2ccccc2)s1)Nc1cccc(S(=O)(=O)N2CCCCC2)c1	?	.	.	.	.	.
SMILES	Lamin A splicing	HPGD inh	KinaseGlo FLuc	IMPase inh	PNC inhibitor	ALDH1A1 block
Cc1cccc(S(=O)(=O)Nc2cccc(-c3cn4ccsc4n3)c2)c1	?	.	.	.	?	10µM
Cc1cc(C(=O)CSc2nnnn2C)c(C)n1-c1ccc2c(c1)OCCO2	?	25.1µM	.	.	.	?
COc1ccccc1-c1cncnc1NCc1cccnc1	.	.	.	/	/	.
Cc1nnc(SC(C)C(=O)N2CCc3ccccc32)s1 (stereo not given)	.	.	.	.	.	.
O=C(CN1C(=O)c2ccccc2C1=O)NN1C(=O)c2ccccc2C1=O	.	.	.	.	.	2.8µM
CCN(CC)C1CCN(C(=O)CCc2nnc(CCCCc3ccccc3)o2)C1 (stereo not given)	/	/	.	/	/	.
CC(=O)c1sc(-c2ccccc2)cc1N	?	/	/	/	/	.
COc1cccc(-c2nnc3n2N=C(c2cc(OC)ccc2OC)CS3)c1	.	28.2µM	.	.	.	.
CCCCC1OC23CCCCC2C(C#N)(C#N)C1(C#N)C(=N)O3 (stereo not given)	.	?	.	/	?	1.8µM
O=C(CSc1nc2ccccc2n1Cc1ccccc1Cl)NCc1ccccc1	.	/	/	/	/	/
CN(C)c1ccc(C(c2nnnn2CCOC(=O)Nc2ccc(Cl)cc2)N2CCOCC2)cc1 (stereo not given)	.	.	.	.	.	25µM
CN(c1ccc(C(=O)NCC2CCCO2)cc1)S(=O)(=O)c1ccccc1 (stereo not given)	.	14µM	.	.	.	.
C/C(=N/NS(=O)(=O)c1ccc(C)cc1)P(=O)(O)O	/	.	.[7.66 µM]	/	/	.[13.5 µM]
COc1ccc2sc3ccccc3c(=O)c2c1OC	.	6.31µM	.	?	.	.
C[C@@H](c1ccccc1)N1C(=O)[C@H]2[C@H]3[C@H](O)[C@H](O)C/C(=N/OCc4ccccc4)[C@@H]3CC[C@@H]2C1=O	/	/	/	/	/	.[13.5 µM]
CCOC(=O)c1ccccc1NC(=O)CSc1nc2ncccc2o1	.	/	/	/	/	/
CCN(CC)S(=O)(=O)c1ccc(OCC(=O)NC2CCS(=O)(=O)C2)c([N+](=O)[O-])c1 (stereo not given)	.	/	.	/	/	14.1µM
O=C(Nc1nccs1)c1ccc(NC(=O)C2CC=CCC2C(=O)O)cc1 (stereo not given)	/	/	.	/	/	4µM
CCOc1ccc(N2C(=O)CS(=O)(=O)C23C(=O)N(Cc2cccc(Cl)c2)c2ccccc23)cc1 (stereo not given)	.	/	/	/	/	/
CCC(C)(C)NC(=O)Cn1c(=O)ccc2cc(S(=O)(=O)N3CCC(C)CC3)ccc21	.	/	/	/	/	/
CN(C)c1nc(-c2ccc3c(c2)OCO3)nc2ccccc12	?	/	/	/	/	.
Cc1cc(C)n(CCc2nc(-c3ccco3)cs2)n1	.	?	.	.	.	7.1µM
COC(=O)CCc1c(C)nc(N)[nH]c1=O	.	.	.	.	-111.7	.
CCc1ccccc1-n1c(SCC(=O)NC)nnc1-c1cccnc1	.	/	/	.	-122	.
COc1ccc(NC(=O)c2cc3nc(-c4ccc(C)c(C)c4)cc(C(F)(F)F)n3n2)cc1	/	/	/	.	/	/
SMILES	Lamin A splicing	HPGD inh	KinaseGlo FLuc	IMPase inh	PNC inhibitor	ALDH1A1 block
COC(=O)N1C(/C=C/c2ccc3c(c2)OCO3)=Cc2ccccc2C1CC(C)=O (stereo not given)	?	?	.[7.66 µM]	/	/	?
CCC(=O)N1c2ccccc2CC1C(=O)NCCc1ccc(Cl)cc1 (stereo not given)	.	/	/	/	/	/
CN(C)CCNC(=O)C1CCN(c2ncnc3c2nc2n3CCCCC2)CC1	.	/	/	/	/	/
N#CCOc1nc(N2CCCCC2)nc(N2CCCCC2)n1	/	/	.	/	/	.
O=C(c1cccnc1)N1CCc2ccccc2C1	.	31.6µM	.	.	.	.
O=C(C1=C[C@@H](c2ccccc2)C[C@@H](OCc2ccc(CO)cc2)O1)N1CCCCCCC1	/	/	/	/	/	25µM
COC(=O)c1ccccc1NC(=S)NC(=O)c1ccc2ccccc2c1	.	.	.	/	.	?
